Most compounds without a hit are left out; they make up all but 4.7% or so of the library.
TRHR enhancer-1 – allosteric enhancers of human TRH receptor; P34981; TRHR cells, fluo-8 calcium fluorescence, EC20 TRH enhancement; enhancement, % at 2 µM; 360,000 tested, 0.66% active; AID 493056; in the data active means enhancement above about 30%
Target sequence (P34981 whole entry, looked up): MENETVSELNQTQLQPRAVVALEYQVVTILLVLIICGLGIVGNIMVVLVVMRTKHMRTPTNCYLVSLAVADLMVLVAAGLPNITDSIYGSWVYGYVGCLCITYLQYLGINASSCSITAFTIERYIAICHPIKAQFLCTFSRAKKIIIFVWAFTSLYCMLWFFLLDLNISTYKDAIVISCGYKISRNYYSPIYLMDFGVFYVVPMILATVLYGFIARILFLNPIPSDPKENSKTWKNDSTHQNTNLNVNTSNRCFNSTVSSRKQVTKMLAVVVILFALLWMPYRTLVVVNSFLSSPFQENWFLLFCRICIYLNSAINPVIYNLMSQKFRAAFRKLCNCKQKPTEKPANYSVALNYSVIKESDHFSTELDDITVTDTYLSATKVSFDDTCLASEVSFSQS
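TRHR-expressing cells loaded with fluo-8 calcium dye were read kinetically (ex 480/em 530) during compound addition, then stimulated with an EC20 of TRH (10 nM final). Enhancement of the Gq-mediated intracellular calcium response was scored.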
D1 agonist – human D1 receptor agonism. P21728. HEK293 T-REx D1 cells, calcium flux, agonist mode. activation, % at 2 µM. 360,000 tested, 1% active
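Tetracycline-induced HEK293 TREx D1 cells, force-coupled to calcium signalling, were dye-loaded with a no-wash calcium kit. Compound was pin-added after a 10 s baseline. Fluorescence was read kinetically at 1 cycle/s for 180 s, with calcium rises flagged as agonism.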
TRHR agonist-1 – agonists of human TRH receptor; P34981; AID 493084; TRHR cells, calcium flux fluo-8, FDSS agonist mode; activation, % at 2 µM; 360,000 tested, 0.18% active
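Read-out: compound-evoked intracellular calcium rise in TRHR cells, fluo-8 dye, kinetic FDSS fluorescence at 1 s/cycle following a 10-cycle baseline. Cells cultured overnight before dye loading (30 min–1.5 h, RT).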
D1 potentiator – enhances dopamine response at the human D1 receptor; P21728; 360,000 tested, 0.036% active; potentiation, % at 10 µM; HEK293 TREx D1 cells, calcium flux, dopamine EC20 potentiation; AID 504651; in the data active means potentiation above about 30%
D1 antag – blocks dopamine activation of the human D1 receptor. activity change, negative = inhibition, % at 10 µM. 360,000 tested, 3.2% active. HEK293 TREx D1 cells, calcium flux, dopamine EC80; active compounds read low. P21728; in the data active means activity change below about -30%
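Cells carrying a force-coupled, tetracycline-inducible human D1 receptor report calcium flux. Each well gets a 10 s baseline, compound with 180 s monitoring, then an EC80 dopamine stimulus with a second 180 s kinetic read.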
TRHR enhancer-2 – confirmation of human TRH receptor allosteric enhancers; shares compounds with TRHR enhancer-1; TRH receptor cell assay, enhancer confirmation qHTS; activity change, negative = inhibition, % at 46.1 µM; 970 tested, under 10 active; active means well fitted curve in the direction sought with a large enough effect; inconclusive means small, poorly fitted or top-dose-only effect, or another doubt; inactive means no such curve, though single readings can be large; an effect the other way counts as inactive or inconclusive;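 further: compound effect scored on response to added TRH at EC20 of 10 nM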
TRHR agonist-2 – human TRH receptor agonism confirmation; 970 tested, 8% active; AID 493078; Potency, µM (titrated, usually from 46.1 µM), actives largely listed as activators; TRHR-expressing cells, agonist activation read-out; shares compounds with TRHR enhancer-1; active means well fitted curve in the direction sought with a large enough effect; inconclusive means small, poorly fitted or top-dose-only effect, or another doubt; inactive means no such curve, though single readings can be large; an effect the other way counts as inactive or inconclusive; further: nearly all actives have a fitted effect of over 75% in size
Numbers stand for hits; 0 = inactive; ? = inconclusive; - = no result given. Unless noted, no stated cut-off is given here; in the data, active means activation above about 30%; inactive means the rest.

SMILES	TRHR enhancer-1	D1 agonist	TRHR agonist-1	D1 potentiator	D1 antag	TRHR enhancer-2	TRHR agonist-2
Cn1c(O)c(/C=C/C=Nc2ccccc2)c(=O)n(C)c1=S	0	64	45	0	0	0	0
C=CCn1c(=O)/c(=C\c2ccccn2)s/c1=C(/C#N)C(=O)NCC1CCCO1 (stereo not given)	0	151	46	0	0	0	?
FC(F)(F)Oc1ccc(NC2=NCCCS2)cc1	0	0	0	0	0	-	-
N#Cc1ccc(/C=C/C(=O)O)cc1	0	0	0	0	0	-	-
CC(C(=O)c1ccc2ccccc2c1)N1CCCCC1 (stereo not given)	0	0	0	0	0	-	-
Cc1ccccc1-n1c(O)c(/C=C/C=Nc2ccccc2)c(=O)[nH]c1=O	0	41	32	0	0	?	21µM
CN1CCN(c2ccc(N)cc2)CC1	89	0	0	0	-	0	0
COC(=O)C1=C(c2ccc(-c3ccccc3)c(F)c2)C[C@@H]2CC[C@H]1N2C(=O)NCCOc1ccccc1Cl	0	0	0	0	0	-	-
O=c1c2ccccc2nc(-c2ccccc2)n1-c1ccc(O)cc1	46	0	0	0	0	0	0
